Hit rate of the full screen: of about 5,500 compounds, about 2,000 (36%) were called active. Not shown: some 18% with an inconclusive outcome. No stated cut-off is given here; in the data, active means normalized growth mostly below about 0.91 (no sharp cut-off); inconclusive means no clear call, values can overlap the other calls; inactive means mostly above about 0.92. Some of the results follow.
Experiment: chemical genetic growth profiling, strain panel (AID 1159580);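 further: tested at 20 µM; growth read once vehicle control cultures reached saturation at 30 °C; 1 = growth at the plate median or of vehicle wells; lower values mean less growth of the strain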
Conditions: growth OD

Measured: normalized growth

CC(=O)[C@@]1(O)CCC2C3C[C@H](C)C4=CC(=O)C=CC4(C)[C@@]3(F)[C@@H](O)C[C@@]21C (stereo partly drawn)
inactive: S. cerevisiae deletion strains, locus YJR066W, strain TOR1, hits give low values 0.936 | S. cerevisiae deletion strains, locus YKL009W, strain mrt4, hits give low values 1.01 | S. cerevisiae deletion strains, locus YKL068W, hits give low values 1.01 | S. cerevisiae deletion strains, locus YKL085W, strain MDH1 (second series), hits give low values 1.01 | S. cerevisiae deletion strains, locus YKL085W, strain MDH1, hits give low values 1.01 | S. cerevisiae deletion strains, locus YKL160W, strain elf1, hits give low values 0.976 | S. cerevisiae deletion strains, locus YKL190W, strain CNB1, hits give low values 0.988 | S. cerevisiae deletion strains, locus YKR001C, strain vps1, hits give low values 0.987 | S. cerevisiae deletion strains, locus YKR026C, strain gcn3, hits give low values 0.982 | S. cerevisiae deletion strains, locus YKR091W, strain srl3, hits give low values 0.956 | S. cerevisiae deletion strains, locus YLL001W, strain dnm1, hits give low values 1.01 | S. cerevisiae deletion strains, locus YLL026W, hits give low values 0.979 | S. cerevisiae deletion strains, locus YLL041C, strain sdh2, hits give low values 0.988 | S. cerevisiae deletion strains, locus YLR027C, strain aat2, hits give low values 0.978 | S. cerevisiae deletion strains, locus YLR039C, strain RIC1, hits give low values 1.03 | S. cerevisiae deletion strains, locus YLR058C, strain SHM2, hits give low values 1.01 | S. cerevisiae deletion strains, locus YLR102C, strain apc9, hits give low values 1 | S. cerevisiae deletion strains, locus YLR113W, strain HOG1, hits give low values 0.988 | S. cerevisiae deletion strains, locus YLR221C, strain rsa3, hits give low values 0.968 | S. cerevisiae deletion strains, locus YLR258W, strain gsy2, hits give low values 0.971 | S. cerevisiae deletion strains, locus YLR262C, strain YPT6 (second series), hits give low values 0.981 | S. cerevisiae deletion strains, locus YLR262C, strain YPT6, hits give low values 0.98 | S. cerevisiae deletion strains, locus YLR268W, strain sec22, hits give low values 0.991 | S. cerevisiae deletion strains, locus YLR320W, strain mms22, hits give low values 0.962 | S. cerevisiae deletion strains, locus YLR330W, strain CHS5, hits give low values 1 | S. cerevisiae deletion strains, locus YLR342W, strain FKS1 (second series), hits give low values 0.992 | S. cerevisiae deletion strains, locus YLR342W, strain FKS1, hits give low values 0.979 | S. cerevisiae deletion strains, locus YLR357W, strain rsc2, hits give low values 0.951 | S. cerevisiae deletion strains, locus YLR370C, strain arc18, hits give low values 0.982 | S. cerevisiae deletion strains, locus YLR371W, strain rom2, hits give low values 1 | S. cerevisiae deletion strains, locus YLR384C, strain iki3, hits give low values 0.981 | S. cerevisiae deletion strains, locus YLR418C, strain cdc73, hits give low values 1.02 | S. cerevisiae deletion strains, locus YML016C, strain PPZ1, hits give low values 1 | S. cerevisiae deletion strains, locus YML032C, strain rad52, hits give low values 0.996 | S. cerevisiae deletion strains, locus YML120C, strain ndi1, hits give low values 0.954 | S. cerevisiae deletion strains, locus YML124C, strain tub3, hits give low values 1.01 | S. cerevisiae deletion strains, locus YMR058W, strain fet3, hits give low values 0.983 | S. cerevisiae deletion strains, locus YMR078C, strain ctf18, hits give low values 1 | S. cerevisiae deletion strains, locus YMR125W, strain sto1, hits give low values 0.965 | S. cerevisiae deletion strains, locus YMR129W, hits give low values 0.964 | S. cerevisiae deletion strains, locus YMR205C, strain PFK2, hits give low values 0.975 | S. cerevisiae deletion strains, locus YMR223W, strain ubp8, hits give low values 1.04 | S. cerevisiae deletion strains, locus YMR231W, strain pep5, hits give low values 0.973 | S. cerevisiae deletion strains, locus YMR307W, strain GAS1, hits give low values 0.976 | S. cerevisiae deletion strains, locus YNL067W, strain RPL9B, hits give low values 0.993 | S. cerevisiae deletion strains, locus YNL071W, strain lat1, hits give low values 0.972 | S. cerevisiae deletion strains, locus YNL128W, strain TEP1, hits give low values 1.01 | S. cerevisiae deletion strains, locus YNL153C, strain GIM3, hits give low values 0.992 | S. cerevisiae deletion strains, locus YNL183C, strain NPR1, hits give low values 0.942 | S. cerevisiae deletion strains, locus YNL209W, strain ssb2, hits give low values 0.98 | S. cerevisiae deletion strains, locus YNL233W, strain BNI4, hits give low values 1 | S. cerevisiae deletion strains, locus YNL248C, strain rpa49, hits give low values 0.914 | S. cerevisiae deletion strains, locus YNL250W, strain rad50, hits give low values 1.03 | S. cerevisiae deletion strains, locus YNL271C, strain bni1, hits give low values 1.02 | S. cerevisiae deletion strains, locus YNL298W, strain CLA4, hits give low values 0.999 | S. cerevisiae deletion strains, locus YNL307C, strain MCK1, hits give low values 1.02 | S. cerevisiae deletion strains, locus YNL322C, strain KRE1 (second series), hits give low values 0.955 | S. cerevisiae deletion strains, locus YNR049C, strain mso1, hits give low values 0.951 | S. cerevisiae deletion strains, locus YNR052C, strain pop2, hits give low values 1.01 | S. cerevisiae deletion strains, locus YOL012C, strain htz1 0.807 | S. cerevisiae deletion strains, locus YOL147C, strain pex11, hits give low values 1.01 | S. cerevisiae deletion strains, locus YOR001W, strain rrp6, hits give low values 0.971 | S. cerevisiae deletion strains, locus YOR061W, strain CKA2, hits give low values 1.01 | S. cerevisiae deletion strains, locus YOR069W, strain VPS5, hits give low values 1 | S. cerevisiae deletion strains, locus YOR070C, strain gyp1, hits give low values 0.986 | S. cerevisiae deletion strains, locus YOR080W, strain dia2, hits give low values 0.975 | S. cerevisiae deletion strains, locus YOR083W, strain WHI5, hits give low values 0.974 | S. cerevisiae deletion strains, locus YOR106W, strain vam3, hits give low values 0.977 | S. cerevisiae deletion strains, locus YOR136W, strain idh2, hits give low values 1 | S. cerevisiae deletion strains, locus YOR144C, strain elg1, hits give low values 1 | S. cerevisiae deletion strains, locus YOR184W, strain ser1, hits give low values 1.01 | S. cerevisiae deletion strains, locus YOR231W, strain MKK1, hits give low values 1 | S. cerevisiae deletion strains, locus YOR265W, strain rbl2, hits give low values 0.974 | S. cerevisiae deletion strains, locus YOR270C, strain vph1, hits give low values 0.926 | S. cerevisiae deletion strains, locus YOR290C, strain snf2, hits give low values 0.944 | S. cerevisiae deletion strains, locus YOR316C, strain cot1, hits give low values 1.01 | S. cerevisiae deletion strains, locus YPL051W, strain arl3, hits give low values 0.985 | S. cerevisiae deletion strains, locus YPL055C, strain LGE1, hits give low values 0.993 | S. cerevisiae deletion strains, locus YPL078C, strain atp4, hits give low values 0.992 | S. cerevisiae deletion strains, locus YPL106C, strain sse1, hits give low values 0.922 | S. cerevisiae deletion strains, locus YPL240C, strain hsp82, hits give low values 0.975 | S. cerevisiae deletion strains, locus YPL256C, strain CLN2, hits give low values 0.981 | S. cerevisiae deletion strains, locus YPR119W, strain clb2, hits give low values 1.01 | S. cerevisiae deletion strains, locus YPR141C, strain kar3, hits give low values 1.01 | S. cerevisiae deletion strains, locus YPR163C, strain tif3, hits give low values 1.01 | S. cerevisiae deletion strains, locus YPR167C, strain met16, hits give low values 1.02 | S. cerevisiae deletion strains, strain wtn01, hits give low values 1.01 | S. cerevisiae strains, strain wild type, hits give low values 0.987

— PubChem BioAssay AID1159580 (chemical genetic matrix, 2015)
